Experiments:
Test in all cases: cell proliferation relative to vehicle (% of vehicle); higher = less growth inhibition
Conditions in all cases: 72 h
[1] = system: U2932 TK216-resistant clone 2
Method in brief: (§1)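 Parental U2932 cells (ABC-DLBCL) and two clones made resistant to an ETS-targeting agent by almost a year of repeated exposure were treated for 72 h with 348 targeted inhibitors at 500 nM or 50 nM. MTT was then applied for 4 h, the reaction was stopped with 25% SDS, and absorbance was measured on a Cytation 3. Values express proliferation as percent of proliferating cells compared with DMSO vehicle.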

[2] = system: U2932 TK216-resistant clone 3
Method in brief: as §1

U2932 parental = system: U2932 parental
Method in brief: as §1

SMILES | cell proliferation ([1]; 50 nM) | cell proliferation ([1]; 500 nM) | cell proliferation ([2]; 50 nM) | cell proliferation ([2]; 500 nM) | cell proliferation (U2932 parental; 50 nM) | cell proliferation (U2932 parental; 500 nM)
O=C(/C=C/c1cccc(S(=O)(=O)Nc2ccccc2)c1)NO [Belinostat (PXD101)] | 104 | 48.6 | 98.1 | 67.6 | 90.1 | 41.8
CCC[C@H](Nc1nc(-c2ccc(NC(=O)NCC)c(OC)c2)ncc1C)c1cccnc1 [CYT997 (Lexibulin)] | 10.1 | 9.29 | 8 | 12.1 | 10.4 | 14.3
Cc1ccc2c(=O)c3cccc(CC(=O)O)c3oc2c1C [DMXAA (Vadimezan)] | 110 | 99.3 | 101 | 95.3 | 101 | 99.2
COc1cc2c(Oc3ccc(NC(=O)C4(C(=O)Nc5ccc(F)cc5)CC4)cc3F)ccnc2cc1OCCCN1CCOCC1 | 101 | 69.7 | 98.3 | 66 | 92.7 | 58.9
C=CC(=O)N1C/C(=C\c2ccc([N+](=O)[O-])cc2)C(=O)/C(=C/c2ccc([N+](=O)[O-])cc2)C1 | 31.4 | -1.71 | 30.7 | -2.43 | 34.3 | 1.03
CO[C@H]1C[C@@H]2CC[C@@H](C)[C@@](O)(O2)C(=O)C(=O)N2CCCC[C@H]2C(=O)O[C@H]([C@H](C)C[C@@H]2CC[C@@H](OP(C)(C)=O)[C@H](OC)C2)CC(=O)[C@H](C)/C=C(\C)[C@@H](O)[C@@H](OC)C(=O)[C@H](C)C[C@H](C)/C=C/C=C/C=C/1C [Ridaforolimus (Deforolimus, MK-8669)] | 67.9 | 64.3 | 62.2 | 58.5 | 56.4 | 57.2
O=C(/C=C\n1cnc(-c2cc(C(F)(F)F)cc(C(F)(F)F)c2)n1)NNc1cnccn1 | 87.7 | 36.3 | 58.9 | 57.6 | 82.9 | 44.1
CN[C@@H](C)C(=O)N[C@H](C(=O)N1CCC[C@H]1C(=O)Nc1snnc1-c1ccccc1)C1CCCCC1 | 102 | 111 | 97.2 | 107 | 95 | 103
COc1cc(Nc2ncc(F)c(Nc3ccc4c(n3)NC(=O)C(C)(C)O4)n2)cc(OC)c1OC [R406 (free base)] | 98 | 87.2 | 103 | 98.3 | 94.8 | 92.8
O=NN(CCCl)C(=O)NC1CCCCC1 [Lomustine] | 112 | 103 | 111 | 105 | 101 | 114
CN(Cc1cnc2nc(N)nc(N)c2n1)c1ccc(C(=O)N[C@@H](CCC(=O)O)C(=O)O)cc1 [Methotrexate] | 102 | 37.1 | 102 | 67.8 | 99.4 | 29.9
CNC(=O)c1cc(Oc2ccc(NC(=O)Nc3ccc(Cl)c(C(F)(F)F)c3)cc2)ccn1 [Sorafenib] | 114 | 107 | 105 | 122 | 101 | 112
CC[C@H](CO)Nc1nc(NCc2ccccc2)c2ncn(C(C)C)c2n1 [Roscovitine (Seliciclib,CYC202)] | 105 | 102 | 107 | 107 | 99.6 | 106
O=c1[nH]cc(F)c(=O)[nH]1 [Fluorouracil (5-Fluoracil, 5-FU)] | 102 | 102 | 103 | 106 | 102 | 96.2
Nc1ncn([C@H]2C[C@H](O)[C@@H](CO)O2)c(=O)n1 [Decitabine] | 72.5 | 59.1 | 92.9 | 78.3 | 85.1 | 73.1
Nc1ncn([C@@H]2O[C@H](CO)[C@@H](O)[C@H]2O)c(=O)n1 [Azacitidine] | 103 | 96.5 | 103 | 97.2 | 99.9 | 91.8
CN1CCN(c2ccc3nc(-c4c(N)c5c(F)cccc5[nH]c4=O)[nH]c3c2)CC1 [Dovitinib (TKI-258, CHIR-258)] | 103 | 83.9 | 95.7 | 83.3 | 95.1 | 96.9
CCCCCCCCCCCCc1ccc(S(=O)(=O)Nc2nncs2)cc1 | 102 | 88.7 | 102 | 100 | 101 | 100
